The values below come from PubChem BioAssay (EPA / NIEHS).

Structures are written as SMILES. Results filed as inconclusive are left out. Calls of active or inactive are those of the source. Rule for the calls: active = hit-call score of the fitted dose curve at least 0.9, where 1 is the maximum; inconclusive = response in the unintended direction; inactive = score below 0.9.

Sequence of Luciferin 4-monooxygenase (Photinus pyralis) (P08659 whole entry, looked up): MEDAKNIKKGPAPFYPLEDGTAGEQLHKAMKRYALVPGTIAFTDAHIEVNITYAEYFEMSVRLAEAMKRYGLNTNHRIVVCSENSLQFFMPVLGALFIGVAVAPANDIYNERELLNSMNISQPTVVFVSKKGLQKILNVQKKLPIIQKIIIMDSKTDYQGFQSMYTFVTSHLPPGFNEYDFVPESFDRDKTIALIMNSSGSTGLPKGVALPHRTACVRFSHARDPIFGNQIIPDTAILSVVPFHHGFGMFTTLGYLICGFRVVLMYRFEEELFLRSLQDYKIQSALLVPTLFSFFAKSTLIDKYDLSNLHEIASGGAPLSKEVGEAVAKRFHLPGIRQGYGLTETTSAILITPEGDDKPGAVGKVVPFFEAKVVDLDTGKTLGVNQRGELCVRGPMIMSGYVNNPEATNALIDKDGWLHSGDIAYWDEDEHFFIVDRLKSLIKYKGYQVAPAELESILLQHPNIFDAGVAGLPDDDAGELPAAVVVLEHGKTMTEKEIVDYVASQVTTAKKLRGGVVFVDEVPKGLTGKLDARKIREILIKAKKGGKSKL

The target of this assay is Luciferin 4-monooxygenase (Photinus pyralis) (UniProt P08659). Briefly: CCTE_Simmons_QuantiLum_inhib_2: CCTE's Firefly Luciferase Inhibition Assay, Simmons Lab (AID 2283767).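 For AC50: potency for inhibitors that lower luciferase luminescence relative to DMSO.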 In outline:
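Counter-screen for nonspecific enzyme inhibition: purified firefly luciferase incubated 30 min at 37C with chemicals up to 87.5 uM final, then luminescence measured after luciferin/dATP injection; activity fitted against DMSO baseline.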
In general, AC50 refers to the midpoint of the concentration-response curve, whichever way the signal moves. For the molecule `CCN(Cc1cccc(S(=O)(=O)O)c1)c1ccc(C(=C2C=CC(=[N+](CC)Cc3cccc(S(=O)(=O)O)c3)C=C2)c2ccccc2S(=O)(=O)[O-])cc1`, the AC50 is 15.8 µM (active).

On to `OC12N=C(c3ccccc3)SC1Cc1cc(Cl)ccc12` (configuration not stated), for which the half-maximal activity concentration (AC50) is 17.1 µM (active).

In the case of `C[C@]12CC[C@@H]3c4ccc(O)cc4CC[C@H]3[C@@H]1CC[C@H]2O`, the molecule was classed as inactive.

`O=C(O)Cc1cc(I)c(Oc2ccc(O)c(I)c2)c(I)c1`: the outcome was inactive.

For the molecule `CCCCCc1ccc(N)cc1`, the result was inactive.

Turning to `CC/C(=C(/CC)c1ccc(O)cc1)c1ccc(O)cc1`, the call was inactive.

As to `CN(C[C@@H](CC[N+]12CCC(C3CCCCC3)(CC1)CC2)c1ccc(Cl)c(Cl)c1)C(=O)c1cc(C(F)(F)F)cc(C(F)(F)F)c1`, the result was inactive.

Regarding `O=c1c(-c2ccc(O)cc2)coc2cc(O)cc(O)c12`, the AC50 is 7.86 µM (active).

`O=C1CCC(C2CCCCC2)CC1`: the half-maximal activity concentration (AC50) is 3.38 µM (active).

Consider `CCCOC(=O)c1cc(O)c(O)c(O)c1`, for which the molecule was classed as inactive.

As for `NCc1cccc(C2CCN(C(=O)c3ccc(C#Cc4ccccc4F)o3)CC2)c1`, the call was inactive.

Consider `Cc1c2ccccc2c(C)c2c1ccc1ccccc12`, for which the molecule was called inactive.

With `CC(=O)N1CCN(c2ccc(OC[C@H]3CO[C@](Cn4ccnc4)(c4ccc(Cl)cc4Cl)O3)cc2)CC1`, the outcome was inactive.

Consider `O=C1O[C@H]([C@@H](O)CO)C(O)=C1O`, for which the molecule was classed as inactive.

As to `CN(C)c1ccc(C(=C2C=CC(=[N+](C)C)C=C2)c2ccc(N(C)C)cc2)cc1`, the AC50 was 3.03 µM (active).

Take `CCCCCCCCOC(=O)c1cc(O)c(O)c(O)c1`: the half-maximal activity concentration (AC50) is 31.5 µM (active).

Take `COc1cc(C(=O)NC2CCN(C)CC2)ccc1Nc1ncc2c(n1)N(C1CCCC1)CC(F)(F)C(=O)N2C`: the molecule was classed as inactive.
